Where “and” joins values, the source holds several entries; their conditions need not be identical. Identical values can stand only once. Hit rate of the full screen: of about 5,500 compounds, about 2,000 (36%) were called active. Another 18% or so got no clear call; they are omitted. Rule as the data show it: active = normalized growth mostly below about 0.91 (no sharp cut-off); inconclusive = no clear call, values can overlap the other calls; inactive = mostly above about 0.92. The list shows a part of the results. A structure can be active in one record and inactive in another.
Test: chemical genetic growth profiling, strain panel (AID 1159580);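 also: tested at 20 µM; growth read once vehicle control cultures reached saturation at 30 °C; 1 = growth at the plate median or of vehicle wells; lower values mean less growth of the strain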
Conditions: S. cerevisiae deletion strains, growth OD

Measured: normalized growth

O=C1c2c(O)ccc(O)c2C(=O)c2c(NCCNCCO)ccc(NCCNCCO)c21
0.916 (inactive) and 0.755 (active): locus YJL095W, strain BCK1, stronger effect = lower value
inactive: locus YAL040C, strain CLN3, stronger effect = lower value 1.06 | locus YBR021W, strain FUR4, stronger effect = lower value 0.941 | locus YBR171W, strain sec66, stronger effect = lower value 0.911 | locus YBR229C, strain ROT2, stronger effect = lower value 1.03 | locus YCL029C, strain bik1, stronger effect = lower value 1.01 | locus YCL061C, strain MRC1 (second series), stronger effect = lower value 0.983 | locus YCL069W, strain vba3, stronger effect = lower value 0.946 | locus YDL035C, strain GPR1, stronger effect = lower value 0.976 | locus YDL040C, strain nat1, stronger effect = lower value 1.03 | locus YDL074C, strain BRE1, stronger effect = lower value 0.897 | locus YDL101C, strain DUN1, stronger effect = lower value 1.01 | locus YDL134C, strain PPH21, stronger effect = lower value 0.977 | locus YDL185W, strain tfp1, stronger effect = lower value 0.943 | locus YDR001C, strain nth1, stronger effect = lower value 1.01 | locus YDR101C, strain arx1, stronger effect = lower value 1.04 | locus YDR150W, strain NUM1, stronger effect = lower value 0.993 | locus YDR162C, strain NBP2, stronger effect = lower value 0.921 | locus YDR318W, strain mcm21, stronger effect = lower value 0.982 | locus YDR334W, strain swr1, stronger effect = lower value 0.981 | locus YDR363W, strain ESC2, stronger effect = lower value 0.919 | locus YDR502C, strain sam2, stronger effect = lower value 0.983 | locus YEL061C, strain CIN8, stronger effect = lower value 1.02 | locus YER002W, strain NOP16, stronger effect = lower value 1.05 | locus YER110C, stronger effect = lower value 1.07 | locus YER155C, strain BEM2 (second series), stronger effect = lower value 0.965 | locus YER155C, strain BEM2, stronger effect = lower value 1.04 | locus YER167W, strain BCK2, stronger effect = lower value 0.96 | locus YGL078C, strain dbp3, stronger effect = lower value 0.942 | locus YGL086W, strain mad1, stronger effect = lower value 1.01 | locus YGL227W, strain vid30, stronger effect = lower value 1.08 | locus YGL248W, strain PDE1, stronger effect = lower value 1.02 | locus YGR078C, strain PAC10, stronger effect = lower value 1.01 and 1.07 | locus YGR135W, strain pre9, stronger effect = lower value 0.942 | locus YGR252W, strain gcn5, stronger effect = lower value 0.924 | locus YHR013C, strain ard1, stronger effect = lower value 0.878 | locus YHR079C, strain IRE1 (second series), stronger effect = lower value 1 | locus YHR079C, strain IRE1, stronger effect = lower value 0.951 | locus YHR094C, strain hxt1, stronger effect = lower value 1.05 | locus YHR129C, strain ARP1, stronger effect = lower value 1.02 | locus YHR200W, strain rpn10, stronger effect = lower value 0.985 | locus YIL066C, strain RNR3, stronger effect = lower value 0.992 | locus YIL073C, strain SPO22, stronger effect = lower value 0.917 | locus YIL125W, strain kgd1, stronger effect = lower value 0.986 | locus YIR030C, strain dcg1, stronger effect = lower value 1.02 | locus YJL134W, strain LCB3, stronger effect = lower value 1.04 | locus YJL154C, strain vps35, stronger effect = lower value 1.05 | locus YJL168C, strain set2, stronger effect = lower value 1.05 | locus YJL187C, strain SWE1 (second series), stronger effect = lower value 0.968 | locus YJL187C, strain SWE1, stronger effect = lower value 0.997
active: locus YAL021C, strain ccr4, stronger effect = lower value 0.499 | locus YAL026C, strain drs2, stronger effect = lower value 0.363 | locus YAL030W, strain snc1, stronger effect = lower value 0.839 | locus YBL061C, strain skt5, stronger effect = lower value 0.81 | locus YBR009C, strain hhf1, stronger effect = lower value 0.831 | locus YBR023C, strain chs3, stronger effect = lower value 0.868 | locus YBR231C, strain swc5, stronger effect = lower value 0.84 | locus YBR279W, strain paf1, stronger effect = lower value 0.669 | locus YCL011C, strain gbp2, stronger effect = lower value 0.894 | locus YCL016C, strain dcc1, stronger effect = lower value 0.385 | locus YCL061C, strain MRC1, stronger effect = lower value 0.868 | locus YCR088W, strain abp1, stronger effect = lower value 0.828 | locus YDL005C, strain med2, stronger effect = lower value 1.12 [resistant] | locus YDL192W, strain arf1, stronger effect = lower value 0.889 | locus YDR069C, strain doa4, stronger effect = lower value 0.684 | locus YDR137W, strain rgp1, stronger effect = lower value 0.572 | locus YDR159W, strain sac3, stronger effect = lower value 0.788 | locus YDR195W, strain ref2 0.764 | locus YDR297W, strain sur2, stronger effect = lower value 0.885 | locus YDR335W, strain msn5, stronger effect = lower value 0.821 | locus YDR388W, stronger effect = lower value 0.892 | locus YDR392W, strain spt3, stronger effect = lower value 1.28 [resistant] | locus YEL003W, strain gim4, stronger effect = lower value 0.878 | locus YEL037C, strain rad23, stronger effect = lower value 0.818 | locus YEL061C, strain CIN8 (second series), stronger effect = lower value 0.896 | locus YER015W, strain faa2, stronger effect = lower value 0.865 | locus YER016W, strain bim1, stronger effect = lower value 0.793 | locus YER111C, strain swi4, stronger effect = lower value 0.397 | locus YFR010W, strain ubp6, stronger effect = lower value 0.564 | locus YGL167C, strain pmr1, stronger effect = lower value 0.619 | locus YGL173C, strain kem1, stronger effect = lower value 0.57 | locus YGL240W, strain doc1, stronger effect = lower value 0.696 | locus YGL253W, strain hxk2, stronger effect = lower value 0.738 | locus YHR027C, strain rpn1, stronger effect = lower value 0.756 | locus YHR142W, strain chs7, stronger effect = lower value 0.582 | locus YJL092W, strain hpr5, stronger effect = lower value 0.609 | locus YJL095W, strain BCK1 (second series), stronger effect = lower value 0.482 | locus YJL115W, strain asf1, stronger effect = lower value 0.321 | locus YJL129C, strain trk1, stronger effect = lower value 0.306 | locus YJL164C, strain tpk1, stronger effect = lower value 0.735 | locus YJL166W, strain qcr8, stronger effect = lower value 0.858 | locus YJR043C, strain POL32, stronger effect = lower value 0.779
1.03 (inactive) and 0.713 (active): locus YHR030C, strain SLT2, stronger effect = lower value
0.968 (inactive) and 0.9 (active): locus YAL013W, strain DEP1, stronger effect = lower value

Source: PubChem BioAssay AID1159580 (chemical genetic matrix, 2015)
